From PubChem BioAssay AID592 (National Center for Advancing Translational Sciences (NCATS), 2007)
Values joined by “and” are separate entries in the source; they are usually repeats but may differ in a detail not shown here. Equal entries are not always repeated. Among all 59,000 compounds or so, fewer than 10 were called active. The rule behind the calls is not given here. Not all results are given here.

Experiment: qHTS Assay for Spectroscopic Profiling in A647 Spectral Region
Details: Compound fluorescence, A647 channel (570/671 nm), Tris buffer; stronger effect = higher value
Description: NIH Molecular Libraries Screening Centers Network [MLSCN] NIH Chemical Genomics Center [NCGC] […] Occasionally, the artifactual effect may originate from the compounds own spectral or other biophysical properties which generally tend to track its assay concentration. Pre-screening/profiling the library with respect to the compounds spectral properties should help one exclude false positives early on. While the most informative fluorescent profiling data set is obtained by performing a full excitation and emission scan of each well by using a monochromator-based plate reader, such an approach is practical only on a very limited scale as scanning each well requires long time. An alternative approach, applied here, is to perform plate reader scans using selected excitation and emission wavelength pairs to generate a multidimensional relational database that correlates compound concentration and the respective relative fluorescence intensity at a given wavelength set. A standard curve of Alexa 647 (A647) present on each plate as six-point concentration series, was used to compute a normalized fluorescence response, termed dye-equivalent concentration, for each compound at each concentration.
NCGC Assay Protocol Summary: Buffer: 100 mM Tris buffer, pH 8.0 Dye standard plate: The wells in columns 1 through 4 of a Kalypsys polypropylene 1536-well compound plate were filled with standard solutions of fluorophore corresponding to the spectral region of interest. Solutions of A647 were placed in the following wells: AC1, AD1: 3 mM, AC2, AD2: 300 uM, AC3, AD3: 30 uM, AC4, AD4: zero (DMSO), AE1, AF1: 3 uM, AE2, AF2: 900 nM, AE3, AF3: 300 nM, AE4, AF4: zero (DMSO). Assay Steps: Six uL of buffer were dispensed to 1536-well Greiner black plates. Compounds and dye standards (23 nL) were transferred via Kalypsys PinTool. The plates were incubated for 15 min at room temperature, and then read on ViewLux (Perkin-Elmer) High-throughput CCD imager using 570 nm and 671 nm excitation and emission filter set. Keywords: NIH Roadmap, MLSCN, MLI, MLSMR, qHTS, NCGC, A647, A-647, Fluorescent Profiling.

Max dye-equivalent concentration, inactive:
CCOc1cc(CO)ccc1OCC(=O)N1CCCCC1 5.6e-09 M
COC(=O)Nc1c(C)n(C)n(-c2ccccc2)c1=O 1e-09 M
CCN(CC)C(=O)C1CCC(C)(C(=O)O)C1(C)C (centres undefined) 5.6e-09 M
O=C(O)c1c(Br)c(Br)c(Br)c(Br)c1C1c2ccc(O)cc2Oc2cc(O)ccc21 1e-09 M
O=C(Nc1ccon1)c1cccc(Cl)c1 1e-09 M
Cc1cccc2cc(CN(Cc3ccc4c(c3)OCO4)Cc3nnnn3C3CCCC3)c(=O)[nH]c12 1e-09 M
COCCCn1c(CCC(=O)O)ccc1-c1ccc(F)cc1 2.6e-08 M
COCCn1nnnc1CN1CCC(NC(=O)Nc2cccc(OC)c2)CC1 4.1e-08 M
O=C(O)[C@@H](S)[C@H](S)C(=O)O 1.2e-09 M
COCCCNC(=O)CSc1nc2ccc(N3CCOCC3)cc2c(=O)n1CCc1ccccc1 1.9e-08 M
Cc1ccc(-c2noc(CSc3nnc(-c4ccccc4)n3C)n2)cc1 1.7e-08 M
COc1ccc(C2OC(=O)CC2C(=O)NC(C)C)cc1 (centres undefined) 2.6e-09 M
Cc1cc(Cl)c(S(=O)(=O)NCC2CCCO2)cc1OCC(N)=O (centres undefined) 1e-09 M
CC1(N2CCOCC2)CC2(O)C(=[N+]1[O-])CCc1nonc12 (centres undefined) 3.1e-08 M
Cc1ccc(C(=O)O)cc1S(=O)(=O)NCC1CCCO1 (centres undefined) 1e-09 M
O=C(c1ccncc1)N1CCC2(CCCN(C(c3ccccc3)c3ccccc3)C2)CC1 1e-08 M
C[C@@H]1CC[C@H]2[C@H](C)[C@H]3[C@H](C[C@H]4[C@@H]5CC=C6C[C@@H](O)CC[C@@]6(C)[C@@H]5C[C@@H](O)[C@]34C)N2C1 2.4e-09 M
Cn1nnnc1SCC(=O)N1CCN(C(c2ccccc2)c2ccccc2)CC1 1e-09 M
CCCC(C)n1[nH]c(=O)c2c(C)cc(C)nc21 (centres undefined) 1.6e-08 M
N#Cc1c2c(c(-c3ccccc3)[nH]c1=O)CCCC2 5.5e-08 M
Cc1ccccc1C(=O)Nc1cccc(-c2nnc(SCC(=O)O)n2C)c1 1.8e-08 M
O=C(Nc1ccccc1C(=O)N1CCOCC1)C1CCC(=O)N1C1CCCC1 (centres undefined) 1.4e-08 M
O=S(=O)(c1ccccc1)N(CC(O)CN1CCCCC1)c1ccccc1 (centres undefined) 1e-09 M
CCC(C)(C)n1nnnc1C(c1cccs1)N1CCN(Cc2ccccc2)CC1 (centres undefined) 3.5e-08 M
Cc1c(C(=O)Nc2ccccc2Cl)oc2ccc(S(=O)(=O)N3CCC4(CC3)OCCO4)cc12 4.5e-08 M
CCC(Oc1ccccc1)C(=O)NCc1cccnc1 (centres undefined) 1.3e-09 M
CC(C)OC(=O)c1sc2nc3c(cc2c1N)C(=O)CCC3 1.2e-08 M
Cn1cc(-c2nc3cncnc3n(-c3ccccc3)c2=O)c2ccccc21 1e-09 M
O=C(/C=N/O)Nc1ccccc1 1e-09 M
CCOC(=O)N1CCN(S(=O)(=O)c2ccc(C(=O)Nc3ccc(F)cc3F)cc2)CC1 2.9e-08 M
COc1ccccc1N1CCN(CCCCOc2ccc(F)cc2)CC1 1e-09 M
COc1ccc2nc(N3CCCC(O)C3)c(C#N)cc2c1 (centres undefined) 2.2e-08 M
CCCCN(CC)CCCNC(=O)CS(=O)(=O)Cc1nc(-c2cccc(OC)c2)oc1C 1e-09 M
COC(=O)c1ccccc1NC(=O)CN(Cc1ccccc1)S(C)(=O)=O 1e-09 M
COc1cccc(OC)c1OCCN1CCN(C(=O)c2ccco2)CC1 1e-09 M
Cc1cc(Cl)ccc1N1C(=O)CC(SCCC(=O)O)C1=O (centres undefined) 1e-09 M
COc1ccc(CC(=O)Nc2c3c(nn2-c2cccc(Cl)c2)CS(=O)C3)cc1 (centres undefined) 1.2e-08 M
Cc1c(C(=O)OCc2cc(=O)n3cc(Br)ccc3n2)oc2ccccc12 2.8e-08 M
CCOC(=O)N1CCN(C(=O)c2cn(C)c3ccc(S(=O)(=O)N4CCCC4)cc3c2=O)CC1 2.1e-08 M
Cc1cc(NC(=O)COc2ccc(Cl)cc2Cl)n(CCC#N)n1 1.8e-08 M
Cc1ccc(S(=O)(=O)NCc2cn3ccsc3n2)c(C)c1 1.8e-08 M
CCOc1cc(-c2nc3cc(C)ccn3c2NCC2CCCO2)ccc1O (centres undefined) 1.4e-08 M
CC(C)C(C(=O)NC1CCCCC1)N(CC1CCCO1)C(=O)CNS(=O)(=O)c1ccc(F)cc1 (centres undefined) 1e-09 M
COc1ccccc1N1CCN(c2nc3ccccc3n3nnnc23)CC1 4.2e-08 M
O=C(c1cccc(F)c1)N1CCC2(CC1)CCN(c1ccccc1)CC2 1.1e-09 M
COc1ccccc1CNCc1cccs1 2.5e-08 M
O=C(CN1C(=O)COc2ccccc21)NCCN1CCc2ccccc2C1 2.3e-08 M
CC(C)CCNC(=O)C(C)N(C(=O)Cn1nnc(-c2ccc(F)cc2)n1)C1CCCC1 (centres undefined) 1e-09 M
CN1CCN(S(=O)(=O)c2ccc(NC(=O)c3ccco3)cc2)CC1 3.8e-09 M
CCOC(=O)CSc1nc2sc3c(c2c(=O)[nH]1)CC(C)(C)OC3 2.2e-09 M
Cc1cc(=O)oc(C)c1C(=O)Nc1cnc2ccccc2c1 5.4e-09 M
CN(C)CCSc1nc(N)c2c3c(sc2n1)COC(C)(C)C3 6.7e-09 M
Cc1ccc(C(=O)CSc2nnc(Cn3nnc4ccccc43)n2C)cc1 1.5e-08 M
CCCc1cc(=O)n2[nH]c(SCc3ccccc3)nc2n1 2.8e-08 M
O=C(c1ccco1)N(Cc1nc2ccccc2c(=O)[nH]1)C1CCCC1 4.1e-08 M
COC(=O)[C@H](CCSC)NC(=O)Nc1ccc(OC)cc1 5.2e-09 M
CC[N+](C)(CC)CCC[n+]1c(-c2ccccc2)c2cc(N)ccc2c2ccc(N)cc21 1.7e-09 M
O=c1c(CCc2ccccc2)nc2cnc(N3CCNCC3)nc2n1Cc1cccs1 1e-09 M
O=C(OCC(=O)N1CCN(C(=O)c2ccco2)CC1)c1ccccc1Cc1ccccc1 7.2e-09 M
CCOc1ccccc1N=C1NC(=O)CS1 4.1e-09 M
CCOC(=O)C1CCN(C(c2cc3cc(C)cc(C)c3[nH]c2=O)c2nnnn2C2CCCCC2)CC1 (centres undefined) 1e-09 M
CCCSC1=C(C#N)C(c2ccccc2C)C(C(=O)OC)C(=O)N1 (centres undefined) 5.8e-08 M
COCC(C)n1c(SCc2ccc(C(=O)OC)o2)nc2ccccc2c1=O (centres undefined) 1.6e-09 M
COC(=O)c1ccc(C2CC(=O)Nc3cc(OC)c(OC)cc32)cc1 (centres undefined) 1e-09 M
CC(C)c1nc(N2CCOCC2)c(C#N)c2c1COC(C)(C)C2 6.9e-08 M
CCCC(=O)Nc1c(O)c2ccccc2[nH]c1=O 1e-09 M
C=C(C)CSc1nc(N)c2c3c(sc2n1)CCC3 1.9e-09 M
O=C(OC1CCOC1=O)c1ccc(-c2nc3ccccc3s2)s1 (centres undefined) 1e-09 M
CCCS(=O)(=O)C(=C1Nc2ccccc2N1)S(=O)(=O)CCC 1e-09 M
CSc1sc(C)cc1C1C(C#N)=C(N)N(c2cccnc2)C2=C1C(=O)CCC2 (centres undefined) 1.8e-08 M
CCN(CC)C(=O)N1CCN(C(=O)c2ccc(C)cn2)CC1 1e-09 M
CCC(CC)c1nnc(NS(=O)(=O)Cc2ccccc2)s1 5e-09 M
COC(=O)c1c(NC(=O)c2cccs2)sc2c1CCCC2 1e-09 M
CC1CCC(NC(=O)c2ccc(N3CCCC3=O)cc2)CC1 (centres undefined) 6e-09 M
CCCNC(=O)Nc1ccccc1C(=O)Nc1ccc(OC)cc1 1.2e-09 M
COc1ccccc1-n1nnnc1S(=O)(=O)Cc1ccc(Cl)cc1 3.7e-08 M
CCN1C(=O)/C(=C2/Sc3ccccc3N2CCCS(=O)(=O)O)SC1=S 1e-09 M
CCCCC(=O)Nc1ccc(C(=O)NCCCn2ccnc2)cc1 2.5e-09 M
CCOC(=O)CNC(=O)CSc1nnc(COc2ccc(Cl)cc2)n1CC 3.9e-08 M
N#C/C=C1\Sc2ccccc2C(=O)N1CC(=O)N1CCN(S(=O)(=O)c2ccccc2)CC1 1e-09 M
N#CC1=C(N)C(C#N)(C#N)[C@H](c2ccsc2)[C@H]2COCC=C12 2.5e-08 M
CC(C)C[C@H](NC(=O)[C@@H]1O[C@H]1C(=O)O)C(=O)NCCCCN=C(N)N 6e-08 M and 5.1e-08 M
Cc1ccc2[nH]c3c(c2c1)CN(C(=O)CN1CCN(c2ccccc2)CC1)CC3 1.2e-08 M
Cc1ccc(C(C(=O)NC2CCCC2)N(Cc2ccco2)C(=O)CCC(=O)Nc2ccccn2)cc1 (centres undefined) 2.3e-08 M
CC(=O)/C(C)=N\O 3.4e-08 M
COC(=O)c1cc(C(=O)OC)cc(N2C(=O)CC(N3CCN(c4ccccc4)CC3)C2=O)c1 (centres undefined) 1.4e-08 M
CC(=O)Nc1ccc(S(=O)(=O)Nc2nc3n(n2)C(c2ccccc2)CC(=O)N3)cc1 (centres undefined) 1.6e-08 M
N#Cc1c(N)sc2c1CCN(C(=O)OCc1ccccc1)C2 3.6e-08 M
O=S(=O)(c1cccc(S(=O)(=O)N2CCC(n3nnc4ccccc43)CC2)c1)N1CCCCC1 2.3e-08 M
